In all, about 360,000 compounds went through this assay and about 290 (0.081%) were called active. Entries that show only a call come without a potency. Calls follow the shape of the dose curve; as a rule, active = well fitted activation curve with a large enough effect; inconclusive = small, poorly fitted or top-dose-only effect; inactive = no such curve, though single readings can be large or run the other way. Many of the other results were omitted from the sample, so actives are more common in it than they were.
Potency is read from the fitted curve at half-maximal effect.

Rap guanine nucleotide exchange factor 4 (Homo sapiens), sequence (Q8WZA2 whole entry, looked up): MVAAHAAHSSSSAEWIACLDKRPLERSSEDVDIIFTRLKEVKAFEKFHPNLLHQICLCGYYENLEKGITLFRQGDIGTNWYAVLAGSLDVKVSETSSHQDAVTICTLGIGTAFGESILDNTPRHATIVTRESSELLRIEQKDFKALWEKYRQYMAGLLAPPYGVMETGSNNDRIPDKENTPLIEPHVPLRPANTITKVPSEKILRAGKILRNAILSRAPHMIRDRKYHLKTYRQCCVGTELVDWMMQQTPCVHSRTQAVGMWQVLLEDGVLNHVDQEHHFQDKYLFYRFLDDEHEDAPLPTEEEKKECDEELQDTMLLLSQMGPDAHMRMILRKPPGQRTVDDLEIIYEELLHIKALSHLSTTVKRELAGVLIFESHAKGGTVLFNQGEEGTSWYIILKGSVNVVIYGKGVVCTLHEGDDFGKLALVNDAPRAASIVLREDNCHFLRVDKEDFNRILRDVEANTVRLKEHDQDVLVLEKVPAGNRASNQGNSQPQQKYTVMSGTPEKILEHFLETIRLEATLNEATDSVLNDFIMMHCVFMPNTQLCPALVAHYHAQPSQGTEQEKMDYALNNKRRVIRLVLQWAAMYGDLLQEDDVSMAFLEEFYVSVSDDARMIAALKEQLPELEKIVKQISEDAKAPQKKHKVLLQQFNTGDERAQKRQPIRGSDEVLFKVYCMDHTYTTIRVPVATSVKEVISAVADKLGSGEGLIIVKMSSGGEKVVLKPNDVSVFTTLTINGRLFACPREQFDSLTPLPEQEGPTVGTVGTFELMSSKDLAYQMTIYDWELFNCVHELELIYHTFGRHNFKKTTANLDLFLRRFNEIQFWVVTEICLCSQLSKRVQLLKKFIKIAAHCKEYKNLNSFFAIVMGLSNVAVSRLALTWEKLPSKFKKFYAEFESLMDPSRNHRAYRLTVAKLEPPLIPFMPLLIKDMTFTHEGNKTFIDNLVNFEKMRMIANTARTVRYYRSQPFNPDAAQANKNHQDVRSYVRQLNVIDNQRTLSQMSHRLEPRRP

The test has as its target Rap guanine nucleotide exchange factor 4 (Homo sapiens) (UniProt Q8WZA2). In words: qHTS for Agonist of cAMP-regulated guanine nucleotide exchange factor 4 (EPAC2): primary screen. Also: nearly all actives have a fitted effect of over 50% in size. To be noted: biochemical qHTS; Potency: EPAC2 activation; series mostly up to 154 µM. An outline of the steps: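 Each well held 100 nM EPAC2, 250 nM RAP1B-BODIPY-GDP and 50 uM GDP. Fluorescence, read at 5-min intervals to 30 min, was referenced to a 6.5 mM cAMP positive control.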
(In qHTS, concentration-response curves come from the screen itself.)
`CCO[C@@H]1OC(C(=O)N2CCOCC2)=C[C@H](C)[C@H]1CCCO`: the Potency entry is “inactive”.
As for `COc1ccccc1CNC(=O)CN1CCC(n2cnc3cc(F)ccc32)CC1`, the Potency result was “inactive”.
Consider `CCN(CC)c1ncnc2c1ncn2[C@H]1CN(Cc2cccs2)C[C@@H](CO)O1`, for which the Potency entry is “inactive”.
`CCCNC(=S)NC1CC2CCCC(C1)N2CC(C)C` (stereo unspecified): the Potency entry was “inactive”.
On to `Cc1ccccc1C#CC1=CC(=O)CC(C)(C)C1`, for which the Potency entry was “inactive”.
The same measure for `C[n+]1ccc(/C=C/c2c[nH]c3ccccc23)cc1`: 100 µM (active).
With `CCN(CC)CCCC(C)n1c2nc(=O)[nH]c(=O)c-2nc2cc(Cl)ccc21` (stereo unspecified), the Potency is 100 µM (active).
For the compound `CCOC(=O)N1CCC(C(N)=O)CC1`, the Potency result was “inactive”.
As to `CCOC(=O)/C(C#N)=C/c1ccc(N2CCN(Cc3ccccc3)CC2)cc1`, the Potency is 89.1 µM (active).
As for `Cc1cc(OCC(=O)N(C)c2c(N)n(Cc3ccccc3)c(=O)[nH]c2=O)c(C(C)C)cc1Cl`, the Potency result is “inactive”.
In the case of `COc1cc(C)c(Cl)cc1S(=O)(=O)n1ccnc1`, the Potency result was “inactive”.
For the compound `CSCCC(NC(N)=O)C(=O)N(C)CC(=O)Nc1ccc(C)cc1` (stereo unspecified), the Potency result is “inactive”.
With `COc1ccc(-c2ocnc2C(=O)Nc2ccc3c(c2)CCC3)cc1`, the Potency entry is “inactive”.
In the case of `COc1cccc(C2CC(c3cccs3)=NN2C(=O)CSC2=NCCS2)c1OC` (stereo unspecified) it was “inactive”; in that of `Cc1ccc2c(=O)oc(N(C)C)nc2c1`, “inactive”; in that of `CN(CC(=O)NCc1ccncc1)S(=O)(=O)c1ccc(Br)cc1`, “inactive”.
The same measure for `Cc1ccc(S(=O)(=O)N2CCC(C(=O)N[C@@H](C)C(=O)NCCc3ccccc3)CC2)cc1`: “inactive”.
The same measure for `C=CCNC(=O)CCCC(=O)NCC=C`: “inactive”; for `COc1ccc(-n2nc(C(=O)NCC(=O)N3CCC(C(N)=O)CC3)c3ccccc3c2=O)cc1OC`: “inactive”; for `COc1ccc(-c2onc3ccc(C(C)=O)cc23)cc1`: 50.1 µM (active).
In the case of `CSc1cc(C)[nH]c(=O)n1`, the Potency result is “inactive”.
`O=C(Nc1ccccc1)Oc1cccc2cccnc12`: the Potency entry is “inactive”.
In the case of `NC1=NOC(=O)C1C1CCCCC1` (stereo unspecified), the Potency result was “inactive”.
In the case of `CC1=C/C(=N\OS(=O)(=O)c2ccccc2)C=CC1=O` it was “inactive”; in that of `Cc1ccc(-c2nn(-c3ccccc3)cc2/C=C2\SC(=S)N(CCCCCC(=O)O)C2=O)o1`, 126 µM (active).
The same measure for `CCCN(CC(=O)Nc1ccc(OC)c(OC)c1)CC(=O)Nc1ccc(F)c(F)c1F`: “inactive”.
Consider `CCN(CC)CCn1c(N)c(S(=O)(=O)c2ccccc2)c2nc3ccccc3nc21`, for which the Potency entry is “inactive”.
In the case of `COc1cccc(NC(=O)CSc2nnc(Cc3ccc(OC)c(OC)c3)o2)c1`, the Potency entry is “inactive”.
Regarding `COc1ccc(OCC(=O)OCC(=O)Nc2ccc(S(=O)(=O)N3CCCCC3)cc2)cc1`, the Potency entry is “inactive”.
Take `Nc1ccccc1/C=N\N=C/c1ccccc1N`: the Potency result is “inactive”.
Take `CSc1nnnn1-c1c(C)cc(C)cc1C`: the Potency entry was “inactive”.
`CC(C)C[C@H]1CN=C(Nc2ccccc2)N1CC1CCCCC1`: the Potency result was “inactive”.
Turning to `CCCNC(=O)CCc1c(C)nc2c(c(C)nn2-c2ccccc2)c1C`, the Potency result is “inactive”.
Regarding `Nc1ccc2nn(-c3ccc(Cl)cc3)nc2c1`, the Potency entry is “inactive”.
Turning to `COc1ccc(-c2nnc(SCC(=O)Nc3cccnc3Cl)n2C)cc1`, the Potency result was “inactive”.
On to `Cc1ccc(CNC(=O)C2CCN(S(=O)(=O)c3ccc4nc5c(c(C(=O)O)c4c3)CC(C)CC5)CC2)cc1` (stereo unspecified), for which the Potency result is “inactive”.
In the case of `Cc1ccc(C2(C(F)(F)F)N=C3Sc4cc(C)cc(C)c4N3C(=O)N2)cc1` (stereo unspecified) it was “inactive”; in that of `COC(=O)Cc1csc(/N=C/c2c(O)n(-c3cccc(C(F)(F)F)c3)c(=O)c3ccccc23)n1`, “inactive”.
In the case of `COc1ccc(NC(=O)CCCOc2ccc(C(C)=O)cc2)cc1S(=O)(=O)N1CCCCC1` it was “inactive”; in that of `COC(=O)c1sc(N2CCN(Cc3ccccc3)CC2)nc1N`, “inactive”.
Take `O=C(COC(=O)C1CC2C=CC1C2)Nc1ccccc1` (stereo unspecified): the Potency result is “inactive”.
The same measure for `Cc1ccc(SCC(=O)c2cc(C)c(OC(=S)N(C)C)c(C)c2)cc1`: “inactive”; for `Nc1nnc(SCCN2C(=O)c3ccccc3S2(=O)=O)s1`: “inactive”.
For `COc1ccc(S(=O)(=O)N2CCCC(C(=O)Nc3ccc(NC(=O)c4ccccn4)cc3)C2)cc1` (stereo unspecified), the Potency result was “inactive”.
As for `NC(=O)COC(=O)c1sc2cc(F)ccc2c1Cl`, the Potency result is “inactive”.
As for `CCCCN(C1CCS(=O)(=O)C1)S(=O)(=O)c1ccc(C(C)C)cc1` (stereo unspecified), the Potency entry is “inactive”.
The same measure for `Nc1nnc(SCC(=O)OCc2ccc(Cl)c(Cl)c2)s1`: “inactive”.
For `CC(Sc1ccccc1F)C(=O)Nc1cccc(S(=O)(=O)N2CCOCC2)c1` (stereo unspecified), the Potency result is “inactive”.
In the case of `O=C(CNC(c1ccccc1)c1ccccc1)Nc1ccc(F)cc1` it was “inactive”.
In the case of `CCOC(=O)/C(C#N)=C\c1c(C)cc(C)c(COC(C)=O)c1C` it was “inactive”; in that of `O=C1/C(=C/c2coc3ccc(O)cc3c2=O)SC(=S)N1c1ccccc1`, “inactive”.
In the case of `Cc1occc1-c1nnc(SCC(=O)NC2(C#N)CCCC2)n1C` it was “inactive”; in that of `CN(C)C(=O)c1nc2ccc(Cl)cn2c1CNCc1cccc(OC(F)(F)F)c1`, “inactive”; in that of `CC1=C(C(=O)N(C(C)C)C(C)C)CC(CC(=O)NCC2CCCCC2)C(=O)N1Cc1ccccc1` (stereo unspecified), “inactive”.
Turning to `O=C(O)CCCCCCCCc1cn(CN2C(=O)c3ccccc3C2=O)nn1`, the Potency entry is “inactive”.
As to `COCc1cc(C)nc2sc(C(=O)NC3CCCCC3)c(N)c12`, the Potency result was “inactive”.
In the case of `N#CCCN1CCN(S(=O)(=O)c2ccc(S(=O)(=O)NC3CC3)cc2)CC1` it was “inactive”; in that of `COC(=O)[C@@]12C[C@@H](CC(=O)NCCCCc3ccccc3)C(=O)N(Cc3ccccc3)C1=CCC(C)(C)C2`, “inactive”; in that of `O=C(CSc1ccc(-c2cccs2)nn1)Nc1ccccc1F`, “inactive”.
For the compound `Cn1ncc(N2CCN(S(=O)(=O)c3ccc(Br)cc3)CC2)c(Cl)c1=O`, the Potency result is “inactive”.
In the case of `COCc1[nH][nH]c(=O)c1C=Nc1ccc(F)cc1F`, the Potency entry is “inactive”.
Turning to `O=C(Nc1ccc(Br)cn1)C1CCN(S(=O)(=O)c2cccs2)CC1`, the Potency entry is “inactive”.
In the case of `Cc1cccc(C2c3[nH]c4ccccc4c3CCN2C(=O)c2cc(-c3cccn3C)n[nH]2)n1` (stereo unspecified) it was “inactive”.
For `NC(=O)COc1ccc(NC(=O)c2ccccc2-c2ccccc2)cc1`, the Potency entry is “inactive”.
Consider `CC(C)(C)OC(=O)NC(Cc1ccccc1)C(=O)NC(CSC1CCCCO1)C(=O)NN` (stereo unspecified), for which the Potency entry is “inactive”.
Consider `COCC1CCN(C(=O)CCc2nnc(C3(c4ccc(Cl)cc4)CCC3)o2)C1` (stereo unspecified), for which the Potency entry was “inactive”.
Regarding `CCn1nc(C)c(CNC(=O)C2CCC(=O)N(Cc3cccc(F)c3)C2)c1C` (stereo unspecified), the Potency entry is “inactive”.
As for `C=CCN1CN(S(=O)(=O)c2ccc(OC)cc2)c2nc3ccccc3nc21`, the Potency result was “inactive”.
As to `Cc1cccc(-n2c(O)c(C=Nc3ccccc3N)c(=O)[nH]c2=O)c1`, the Potency result is “inactive”.
In the case of `Cc1ccc(CSc2nsc(C)c2C#N)cc1` it was “inactive”.
Turning to `COc1ccc(/C=C(\C#N)C(=O)ONC2=NCCCCC2)cc1`, the Potency entry is “inactive”.
On to `COCC(=O)N1CCc2ccc(NC(=O)c3ccccc3Cl)cc2C1`, for which the Potency result is “inactive”.
The same measure for `CCc1cc2c(=O)c(-c3ccon3)c(N)oc2cc1OC`: “inactive”; for `CCCn1c(C)cc(/C=C(\C#N)C(=O)OCC(=O)N(C)c2c(N)n(Cc3ccccc3)c(=O)[nH]c2=O)c1C`: “inactive”; for `C[C@@H](C(=O)N1CCNCC1)n1cc(CCC(=O)O)nn1`: “inactive”.
Regarding `Cc1ccc(CNC(=O)c2cccc3c2C(=O)c2ccc(N4CCC(C)CC4)cc2S3(=O)=O)cc1`, the Potency was 89.1 µM (active).
`COc1cccc(N=c2oc3c(C)ncc(CO)c3cc2C(N)=O)c1`: the Potency result was “inactive”.
With `Cc1ccc(CNC(=O)c2ccc3c(c2)S(=O)(=O)c2ccccc2C3=O)cc1`, the Potency entry was “inactive”.
In the case of `CCOC(=O)c1sc(NC(=O)C2CSC3(C)CCC(=O)N23)nc1C` (stereo unspecified), the Potency result was “inactive”.
As to `CCOc1ccccc1NC(=O)C1CCC(CNc2c(N3CCOCC3)c(=O)c2=O)CC1` (stereo unspecified), the Potency entry is “inactive”.
For `Cc1ccc(NC(=S)N2CCCC(c3ccccc3)=N2)cc1`, the Potency entry was “inactive”.
Regarding `O=C(CCCl)Nc1ccc(S(=O)(=O)NCc2ccco2)cc1`, the Potency entry was “inactive”.
In the case of `Cc1ccc(S(=O)(=O)N2[C@@H](Cc3ccccc3)CO[C@H]2CC(=O)OCc2ccccc2)cc1` it was “inactive”; in that of `CCc1nccn1CCC(=O)N1CCCC(N2CCN(c3ccccc3F)CC2)C1` (stereo unspecified), “inactive”.
Consider `CC1CCN(c2ccc3c(c2)S(=O)(=O)c2cc(C(=O)O)ccc2C3=O)CC1`, for which the Potency result was “inactive”.
Turning to `CC(C)CNC(=O)/C=C/C(=O)O`, the Potency result is “inactive”.

Values taken from PubChem BioAssay AID720711 (National Center for Advancing Translational Sciences (NCATS), 2013).
